These results are taken from PubChem BioAssay (NCATS).

Test [1] addresses Glutathione peroxidase 1 (Homo sapiens) (UniProt P07203). The experiment in a line: Primary qHTS Assay for Inhibitors of Recombinant Selenoprotein Glutathione Peroxidase 1 (GPX1) (AID 1845191). Also: nearly all actives have a fitted effect of over 65% in size. The procedure, abridged: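 GR-coupled readout: NADPH consumption tracked by fluorescence, ex 340/em 450 nm, at t=0 and after 15 min at RT. Final mix 10 nM GPX1, 1 mM GSH, 0.5 mM CHP, 0.5 mM NADPH, 100 nM GR, 0.01% BSA, following 30 min enzyme–compound preincubation.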

Test [2] concerns the target Phospholipid hydroperoxide glutathione peroxidase GPX4 (Homo sapiens) (UniProt P36969). The experiment in a line: Primary qHTS Assay for Inhibitors of Recombinant Selenoprotein Glutathione Peroxidase 4 (GPX4) (AID 1845192). Also: nearly all actives have a fitted effect of over 65% in size. The procedure, abridged:
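Steps: GPX4 plus compound, 30 min RT; add GR/GSH/NADPH master mix; start with cumene hydroperoxide; read 340/450 nm fluorescence at 0 and 15 min. Finals were 200 nM GPX4, 1 mM GSH, 0.5 mM CHP, 0.5 mM NADPH, 100 nM GR.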
A general note: In qHTS, concentration-response curves come from the screen itself.

Test [3] concerns the target Luciferin 4-monooxygenase (Photinus pyralis) (UniProt P08659). The experiment in a line: Primary firefly luciferase (FLuc) qHTS assay for identification of artifact compounds. (AID 1845220). Also: nearly all actives have a fitted effect of over 60% in size. The procedure, abridged:
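Enzymatic FLuc inhibition assay: compounds pre-exposed to luciferin/ATP (10 uM each) for 15 min, then purified P. pyralis enzyme at 10 nM added. Read-out: luminescence at 5 min.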

Test [4] can be described thus: Primary fluorescence-based thiol-reactive (MSTI) qHTS assay for identification of artifact compounds. (AID 1845221). Also: nearly all actives have a fitted effect of over 65% in size. The essentials:
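MSTI probe at 4 uM final in 2% DMSO/PBS pH 7.4; compounds, 1 h at room temperature in dark. Fluorescence Ex/Em 525/598 nm, normalised to Acetyl-MSTI and MSTI, fitted to 4-parameter Hill.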

In test [5] the test system is Nanoluciferase (engineered Oplophorus gracilirostris luciferase). The experiment in a line: Primary Nanoluciferase (NLuc) qHTS assay for identification of artifact compounds. (AID 1845222). The procedure, abridged:
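S16 cell supernatant NLuc, 1:55; cpds qHTS; 15 min RT dark; Nano-Glo substrate 1:100, 5 min; luminescence; Hill fit of % inhibition.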

A short description of test [6]: Primary redox qHTS assay for identification of artifact compounds. (AID 1845223). The essentials:
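Redox-cycling detection via DTT (250 uM final) oxidation coupled to Amplex Red (25 uM)/HRP (250 mU/mL) in HBSS. 15 min preincubation plus 30 min after DTT, room temperature. Ex/Em 525/598 nm; 4-parameter Hill fit against DMSO and 10 uM DA3003.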

SMILES strings stand for the structures. Values without a mark were called inactive. Inconclusive results are not listed. Activity calls are given as the source filed them. Calls follow the shape of the dose curve; as a rule, active = well fitted curve in the direction sought with a large enough effect; inconclusive = small, poorly fitted or top-dose-only effect, or another doubt; inactive = no such curve, though single readings can be large; an effect the other way counts as inactive or inconclusive.
Potency is read from the fitted curve at half-maximal effect.

Chain of Glutathione peroxidase 1 (Homo sapiens) (P07203 whole entry, looked up): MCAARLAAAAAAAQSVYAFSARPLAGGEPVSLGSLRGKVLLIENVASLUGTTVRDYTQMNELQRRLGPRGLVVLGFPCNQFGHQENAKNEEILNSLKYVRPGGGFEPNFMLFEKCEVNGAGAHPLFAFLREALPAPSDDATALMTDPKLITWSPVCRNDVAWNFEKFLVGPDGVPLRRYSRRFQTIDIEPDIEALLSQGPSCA
Chain of Phospholipid hydroperoxide glutathione peroxidase GPX4 (Homo sapiens) (P36969 whole entry, looked up): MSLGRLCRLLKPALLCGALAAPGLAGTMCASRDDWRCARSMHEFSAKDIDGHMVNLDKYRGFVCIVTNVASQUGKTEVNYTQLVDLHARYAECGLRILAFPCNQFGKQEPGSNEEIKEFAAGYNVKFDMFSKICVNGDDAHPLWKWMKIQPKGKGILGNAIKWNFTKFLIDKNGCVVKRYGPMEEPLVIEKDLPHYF

As to `C=C(C)[C@@H]1CC[C@]2(C(=O)O)CC[C@]3(C(=O)O)[C@H](CCC4[C@@]5(C)CCC(=O)C(C)(C)C5CC[C@]43C)C12` (some centres undefined), the Potency entry in test [1], in test [2], in test [3], in test [4], in test [5] and in test [6] was “inactive” throughout.

Turning to `COc1ccc(-c2ccc3c(N4CCOCC4C)nc(N4CCOCC4C)nc3n2)cc1CO` (centres undefined), the Potency in test [1] was 18 µM (active); in test [2], 10.1 µM (active). Also, the Potency entry in test [3], in test [4], in test [5] and in test [6] was “inactive” throughout.

Consider `COc1cc(-c2nc(N[C@H](CO)Cc3ccccc3)ccc2C(=O)NCCOc2ccccc2)cc(OC)c1OC`, for which the Potency result in test [1], in test [2], in test [3], in test [4], in test [5] and in test [6] was “inactive” each time.

On to `Cn1cc(-c2cnn3c(N)c(Br)c([C@@H]4CCCNC4)nc23)cn1`, for which the Potency result in test [1], in test [2], in test [3], in test [4], in test [5] and in test [6] was “inactive” throughout.

Consider `CCC(C)C(=O)O[C@H]1[C@@H](OC(=O)c2ccoc2)C[C@](C)(O)[C@]23OC(C)(C)[C@H](C[C@H](OC(=O)c4ccoc4)[C@]12COC(C)=O)[C@H]3OC(C)=O` (some centres undefined), for which the Potency entry in test [1], in test [2], in test [3], in test [4], in test [5] and in test [6] was “inactive” in each case.

Turning to `CC(C)C[C@@H](N)C(=O)N[C@H]1C(=O)N[C@@H](CC(N)=O)C(=O)N[C@H]2C(=O)N[C@H]3C(=O)N[C@H](C(=O)N[C@H](C(=O)O)c4cc(O)cc(O)c4-c4cc3ccc4O)[C@H](O)c3ccc(c(Cl)c3)Oc3cc2cc(c3O[C@@H]2O[C@H](CO)[C@@H](O)[C@H](O)[C@H]2O[C@H]2C[C@](C)(N)[C@H](O)[C@H](C)O2)Oc2ccc(cc2Cl)[C@H]1O`, the Potency entry in test [1], in test [2], in test [3], in test [4], in test [5] and in test [6] was “inactive” in each case.

As for `Cc1ccc(-c2ncc[nH]2)cc1NC(=O)c1ccc(OCc2ccccn2)cc1`, the Potency entry in test [1], in test [2], in test [3], in test [4], in test [5] and in test [6] was “inactive” each time.

In the case of `O=S(=O)(Cc1ccccc1)Nc1ccc(-c2ccc3c(cnn3-c3ccc(F)cc3)c2)c(C(F)(F)F)c1`, the Potency result in test [1], in test [2], in test [3], in test [4], in test [5] and in test [6] was “inactive” in each case.

For the compound `C=C1CCC[C@]2(C)CC/C(=C(/CO)C(=O)OC)C[C@@H]12`, the Potency entry in test [1], in test [2], in test [3], in test [4], in test [5] and in test [6] was “inactive” in each case.

As for `O=C1Nc2nc(-c3c(O)cccc3OCC3CC3)cc([C@@H]3CCCNC3)c2CO1`, the Potency result in test [1], in test [2], in test [3], in test [4], in test [5] and in test [6] was “inactive” throughout.

As for `COc1cccc(-c2cc(F)ccc2C2Cc3nc(N)nc(C)c3C(=O)N2)n1` (centres undefined), the Potency result in test [1], in test [2], in test [3], in test [4], in test [5] and in test [6] was “inactive” in each case.

On to `C=CC(=O)Nc1cccc(Nc2nc(Nc3ccc(NC4CN(CCF)C4)cc3OC)ncc2C(F)(F)F)c1`, for which the Potency entry in test [1], in test [2], in test [3], in test [5] and in test [6] was “inactive” in each case. Moreover, the Potency in test [4] is 2.38 µM (active).

Turning to `OC[C@H]1O[C@@H](OC/C=C/c2ccc(O)cc2)[C@H](O)[C@@H](O)[C@@H]1O`, the Potency result in test [1], in test [2], in test [3], in test [4], in test [5] and in test [6] was “inactive” throughout.

For `O=c1cc(N2CCN(c3cccc(C(F)(F)F)c3)CC2)[nH]c(=O)n1C1CCCCC1`, the Potency result in test [1], in test [2], in test [3], in test [4], in test [5] and in test [6] was “inactive” in each case.

For `CCCCNc1ncc(-c2ccc(CN3CCOCC3)cn2)c(NC2CCC(O)CC2)n1` (centres undefined), the Potency result in test [1], in test [2], in test [3], in test [4], in test [5] and in test [6] was “inactive” each time.

As for `COc1cc(NC(=O)c2cccc(-n3cc(NC(=O)Nc4cccc(C)c4)cn3)c2)cc(OC)c1OC`, the Potency entry in test [1], in test [2], in test [3], in test [4], in test [5] and in test [6] was “inactive” in each case.

Regarding `CCC(C)CC(=O)OC1C(=O)C(CO)=CC(O)C1C(C)C` (centres undefined), the Potency result in test [1], in test [2], in test [3], in test [4], in test [5] and in test [6] was “inactive” each time.

As for `C=C(C)C1CCC2(C(=O)O)CCC3(C)C(CCC4C5(C)C(C=O)C(O)C(C)(C)C5CCC43C)C12` (centres undefined), the Potency result in test [1], in test [2], in test [3], in test [4], in test [5] and in test [6] was “inactive” in each case.

Take `O=S(=O)(c1ccccc1)N(CC(F)(F)F)c1ccc(C(O)(C(F)(F)F)C(F)(F)F)cc1`: the Potency result in test [1], in test [2], in test [3], in test [4], in test [5] and in test [6] was “inactive” in each case.

`C=CC(=O)N1CC(N2CCN(C(=O)CNc3cc(C4CC4)c(Cl)cc3O)CC2)C1`: the Potency entry in test [1], in test [2], in test [3], in test [5] and in test [6] was “inactive” each time. The Potency in test [4] is 2.67 µM (active).

Turning to `CC(=O)[C@H]1CC[C@H]2[C@@H]3CC=C4C[C@@H](OS(=O)(=O)O)CC[C@]4(C)[C@H]3CC[C@]12C`, the Potency entry in test [1], in test [2], in test [3], in test [4], in test [5] and in test [6] was “inactive” in each case.

On to `Cn1nc(-c2ccc(C(F)(F)F)cc2)nc2c(=O)n(C)c(=O)nc1-2`, for which the Potency in test [1] was 25.5 µM (active); in test [2] it was 22.7 µM (active); in test [3], 6.01 µM (active); in test [4] it was 2.67 µM (active); in test [5] it was 3.01 µM (active); in test [6] it was 0.15 µM (active).

With `CCCC1(CCC)CCC2(CCN(CCCN(CC)CC)C2)CC1`, the Potency result in test [1], in test [2], in test [3], in test [4], in test [5] and in test [6] was “inactive” throughout.

On to `C/C=C/C=C/C=C/C(=O)O[C@@H]1C=C2COC(=O)[C@]2(O)[C@@]2(C)CCCC(C)(C)[C@H]12`, for which the Potency entry in test [1], in test [2], in test [3], in test [4], in test [5] and in test [6] was “inactive” throughout.
